Pol iota inh: qHTS for Inhibitors of Polymerase Iota | DNA polymerase iota (Homo sapiens), Q9UNA4 | Pol iota fluorescent replication assay, 10 min | Potency, µM (doses to about 115 µM), usual class: inhibitors | hit rate 1% among 390,000 | AID 588590, 2011
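Fluorescent replication assay read twice, at 0 min and 10 min after adding 50 nM (final) substrate. Enzyme (10 nM) and compounds were first incubated 15 min at room temperature; enzyme-free buffer wells were negative controls.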
FEN1 inhibitor: qHTS Assay for the Inhibitors of Human Flap endonuclease 1 (FEN1) | Recombinant FEN1 flap cleavage, fluorescence, 15 min | Potency, µM (highest dose often 114 µM), hits mostly inhibitors | hit rate 0.35% among 390,000; further: nearly all actives have a fitted effect of over 65% in size
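Read-out was taken twice, immediately and after 15 min, following addition of 50 nM substrate to 10 nM FEN1 that had sat with test compound for 15 min at room temperature. Curves came from a four-parameter Hill model.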
POLH inh: qHTS for Inhibitors of Polymerase Eta | Potency, µM (top dose mostly 114 µM), hits mostly inhibitors | DNA polymerase eta (Homo sapiens), Q9Y253 | hit rate 1.2% among 390,000 | AID 588591, 2011 | recombinant Pol eta, fluorescent DNA replication assay
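Fluorescent replication assay: 50 nM final substrate added after a 15 min room-temperature compound preincubation with 10 nM enzyme. Signal taken at 0 min and again at 10 min.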
POLB inh: qHTS Assay for Inhibitors of DNA Polymerase Beta; Potency, µM (titrated, usually from 114 µM), usual class: inhibitors; P06746; Pol beta primer extension/strand displacement, fluorescence kinetic; hit rate 1.3% among 340,000; AID 485314, 2010
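Homogeneous kinetic assay of primer extension and strand displacement by 10 nM Pol beta, preincubated 15 min at room temperature with compound before 50 nM substrate (final) was added. Read at 0 and 10 min; four-parameter Hill fit.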
POLK inh: qHTS for Inhibitors of Polymerase Kappa. DNA polymerase kappa (Homo sapiens), Q9UBT6. purified Pol kappa, fluorescent DNA synthesis assay, 10 min. Potency, µM (series often up to 107 µM), most hits filed as inhibitors. hit rate 0.53% among 400,000
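10 nM Pol kappa was preincubated with compounds for 15 min at room temperature. Reaction started with 50 nM (final) substrate. Fluorescence read kinetically at 0 and 10 min.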
WRN inhibitor: qHTS for Inhibitors of WRN Helicase. Bifunctional 3'-5' exonuclease/ATP-dependent helicase WRN (Homo sapiens), Q14191. WRN helicase unwinding, fluorescent forked duplex, kinetic. Potency, µM (doses to about 114 µM), usual class: inhibitors. hit rate 0.46% among 360,000. AID 651768, 2012; further: nearly all actives have a fitted effect of over 55% in size
Target sequence (Q14191 whole entry, looked up): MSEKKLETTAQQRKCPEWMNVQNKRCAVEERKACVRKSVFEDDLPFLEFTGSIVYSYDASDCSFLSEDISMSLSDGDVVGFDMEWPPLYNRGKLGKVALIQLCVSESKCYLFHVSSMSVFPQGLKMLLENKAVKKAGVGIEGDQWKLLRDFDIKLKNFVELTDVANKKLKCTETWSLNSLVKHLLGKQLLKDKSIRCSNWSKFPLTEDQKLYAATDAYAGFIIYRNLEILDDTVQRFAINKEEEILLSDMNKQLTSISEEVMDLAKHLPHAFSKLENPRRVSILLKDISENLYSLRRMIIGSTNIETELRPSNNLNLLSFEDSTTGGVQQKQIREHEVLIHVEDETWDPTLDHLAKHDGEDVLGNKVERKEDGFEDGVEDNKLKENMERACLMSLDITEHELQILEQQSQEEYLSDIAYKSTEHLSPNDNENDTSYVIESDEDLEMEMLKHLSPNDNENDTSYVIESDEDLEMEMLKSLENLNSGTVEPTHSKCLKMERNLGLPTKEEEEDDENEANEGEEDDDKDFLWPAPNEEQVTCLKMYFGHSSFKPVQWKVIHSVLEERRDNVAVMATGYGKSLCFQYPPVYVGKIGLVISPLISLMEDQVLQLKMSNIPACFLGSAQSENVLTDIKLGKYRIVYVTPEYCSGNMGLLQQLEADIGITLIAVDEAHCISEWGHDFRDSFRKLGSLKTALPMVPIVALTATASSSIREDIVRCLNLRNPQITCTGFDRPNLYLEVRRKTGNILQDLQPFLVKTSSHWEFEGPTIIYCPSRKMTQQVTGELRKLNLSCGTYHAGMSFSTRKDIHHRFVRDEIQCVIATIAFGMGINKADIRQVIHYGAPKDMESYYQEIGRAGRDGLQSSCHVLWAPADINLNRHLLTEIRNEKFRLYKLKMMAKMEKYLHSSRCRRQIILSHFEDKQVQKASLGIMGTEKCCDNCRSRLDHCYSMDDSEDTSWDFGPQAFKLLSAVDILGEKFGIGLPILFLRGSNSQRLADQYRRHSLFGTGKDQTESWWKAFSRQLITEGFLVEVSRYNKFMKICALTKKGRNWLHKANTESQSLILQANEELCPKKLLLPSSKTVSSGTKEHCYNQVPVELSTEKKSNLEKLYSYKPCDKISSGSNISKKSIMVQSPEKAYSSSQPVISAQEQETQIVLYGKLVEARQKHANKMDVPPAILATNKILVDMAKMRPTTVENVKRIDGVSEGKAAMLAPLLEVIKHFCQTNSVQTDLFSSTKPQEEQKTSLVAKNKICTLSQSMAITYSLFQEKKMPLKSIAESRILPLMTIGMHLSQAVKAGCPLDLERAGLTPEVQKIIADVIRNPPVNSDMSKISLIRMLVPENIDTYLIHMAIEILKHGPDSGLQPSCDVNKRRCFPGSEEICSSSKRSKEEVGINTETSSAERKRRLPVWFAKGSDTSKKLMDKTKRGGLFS
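Fluorescence dequenching readout, ex 525 nm/em 598 nm, kinetic mode: forked duplex DNA (100 nM final) with adjacent fluorophore and quencher unwound by WRN (20 nM final) with 2 mM ATP. Compound preincubation 15 min, room temperature.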
Hits are given with their value; n = inactive; u = inconclusive; x = not tested or not shown; ! = not confirmed by another sample; [ ] = dose if it differs, or a comment. This is a sample that favours compounds with a hit; in the whole collection about 2.4% have one here. The call rests on the fitted dose curve; in most records, active means well fitted curve in the direction sought with a large enough effect; inconclusive means small, poorly fitted or top-dose-only effect, or another doubt; inactive means no such curve, though single readings can be large; an effect the other way counts as inactive or inconclusive.

SMILES	Pol iota inh	FEN1 inhibitor	POLH inh	POLB inh	POLK inh	WRN inhibitor
OCC1O[C@H](O[C@H]2C(O)C(O)C(O)O[C@@H]2CO)C(O)C(O)C1O (stereo partly drawn)	x	x	x	x	n	x
COc1ccc(NC(=O)Cn2nnc(C(=O)NCCc3ccccc3)c2N)cc1	35µM	n	n	25µM	n	n
Cc1ccc(S(=O)(=O)NN2C(=O)/C(=C/c3cccs3)SC2=S)cc1	n	n	n	n	n	n
Cc1cc(C)n2c(=S)[nH]nc2n1	n	n	n	n	n	56µM
O=C(Nc1nc2c(Cl)cccc2s1)c1ccc([N+](=O)[O-])o1	n	n	50µM	n	n	n
CCc1ccc(OC(=O)/C=C/c2ccco2)cc1	u	n	n	35.5µM	u	n
Cc1cc(C)c(OCCOCCn2c(-c3ccc(Cl)cc3)nc3ccccc3c2=O)c(C)c1	n	n	n	n	n	x
COc1ccc(CNC(=O)CCc2c(C)c3cc4c(C)c(C)oc4cc3oc2=O)cc1OC	n	n	n	1.6µM	n	x
O=c1c2ccccc2oc2cc(-c3ccc4[nH]ccc4c3)ccc12	n	n	n	x	n	n
C(=C\c1ccco1)/c1ccc2ccccc2n1	u	n	n	10µM	u	n
CC(C)n1c(=O)[nH]c2ccccc21	n	n	n	n	n	n
CCc1ccc2nc(NC(=O)c3ccc4c(=O)[nH]c(CN5CCOCC5)nc4c3)sc2c1	u	n	50.1µM	79.4µM	n	u
O=C(Nc1ccccc1)C12CC1/C(=N\O)c1ccccc1O2 (stereo not drawn)	x	x	x	x	n[19.4 µM]	x
COc1ccc(/C=C/C(=O)OCC(=O)Nc2cc(S(=O)(=O)N(C)C)ccc2Cl)cc1	n	n	n	n	n	n
CCc1ccc(OC(=O)c2sc3ncn(Cc4cccc(F)c4)c(=O)c3c2C)cc1	n	n	n	n	n	x
O=C(CSc1ccc2nnc(-c3cccc(F)c3)n2n1)NCc1ccco1	u	n	n	79µM	n	n
C[N+]1(CC(=O)c2ccc3ccccc3c2)CCOCC1	n	n	x	x	n	x
Cc1cccc(OCC(=O)Nc2cc(NC(=O)COc3cccc(C)c3C)cc(C(=O)O)c2)c1C	n	n	u	10µM	n	n
C#CCOCCOCCOCCNc1nc(N2CCN(C(=O)[C@H](Cc3ccc(O)cc3)n3cc([C@@H](N)C(C)CC)nn3)CC2)nc(N2CCN(C(=O)[C@H](Cc3cc4ccccc4[nH]3)n3cc([C@@H](N)Cc4ccc(O)cc4)nn3)CC2)n1 (stereo partly drawn)	x	x	x	n	x	x
CCCCN1CCC[C@@H]1CNC(=O)c1cc(C#N)c2ccccc2c1OC	x	x	x	x	n[19.4 µM]	x
O=C(/C=C/c1ccc(Br)cc1)NC(=O)c1ccccc1O	n	n	n	31.6µM	n	n
Cc1ccc(C(=O)NCc2ccco2)cc1S(=O)(=O)N1CCCCC1	u	n	u	40µM	u	n
Cc1cc(O)c2c(c1O)C(=O)[C@]13C(=C2O)C(=O)[C@@H]2[C@@H](O)[C@H]1[C@@H]1[C@H](O)[C@H]3C(=O)C3=C(O)c4c(O)cc(C)c(O)c4C(=O)[C@]312	3.2µM	u	5.6µM	x	3.5µM	56µM
O=C(CN1CCN(c2ccccc2F)CC1)NC(=O)NCc1ccco1	u	n	n	31.6µM	u	n
CCOC(=O)Cc1ccc(NC(=O)N2CCOc3ccc(C)cc32)cc1	n	n	n	n	n	x
SMILES	Pol iota inh	FEN1 inhibitor	POLH inh	POLB inh	POLK inh	WRN inhibitor
Oc1ccccc1C=NCc1ccccc1	x	x	x	x	n[19.4 µM]	x
Cc1ccc(C2C(C#N)=C(N)SC(N)=C2C#N)cc1	n	n	n	n	n	n
O=C(CSc1n[nH]c(-c2ccccc2)n1)NCCc1ccccc1	n	n	n	n	n	x
CN(Cc1ccccc1)c1ccc(/C=C/c2sc3ccccc3[n+]2C)cc1	n	39.8µM	x	x	n	x
Cc1ccc(C(=O)OCC(=O)NCc2cccs2)s1	n	n	n	x	n	n
COc1ccc(Cc2nc3ccc(S(=O)(=O)N4CCOCC4)cc3[nH]2)cc1	79µM	n	n	n	n	n
N#Cc1cccc(-c2cc(NCc3ccccc3)ncn2)c1	x	x	x	x	n	x
Cc1c(Br)ccc(NC(=O)Cn2nc(-c3cccs3)ccc2=O)c1C	50.1µM	n	n	17.8µM	n	n[11.6 µM]
O=C(/C=C/c1ccc(Br)o1)Nc1nccs1	20µM	n	u	u	u	n
COc1cccc(-c2cc(=O)c3cc(O)ccc3o2)c1	x	x	x	x	n[19.4 µM]	x
CC(C)NC(=O)C1CCCN(S(=O)(=O)c2ccc3c(ccn3C)c2)C1 (stereo not drawn)	n	n	n	n	n	x
Cc1ccccc1C(=O)N1CCC(C(=O)N2CCN(c3ncccn3)CC2)CC1	n	n	n	x	n	n
CCOc1ccc2nc3cc(NCc4ccc(OC)cc4)ccc3c(N)c2c1	n	22.4µM	79.4µM	28.2µM	n	35.5µM
CCOC(=O)c1sc2nc3c(SCCC#N)cc(C(=O)c4cc(F)ccc4O)cn3c(=O)c2c1C	n	n	n	n	n	n
Cc1ccn2c(=O)nc(SCC(=O)OCc3ccccc3)nc2c1	45µM	n	50µM	x	u	n
COc1cc(NC(=O)c2nnn(CC(=O)Nc3ccccc3)c2N)cc(OC)c1	n	n	n	n	n	x
CCCCN1CC2([N+](=O)[O-])C=CC(=O)C([N+](=O)[O-])(C1)C2CC(=O)c1ccccc1 (stereo not drawn)	n	n	n	n	n	n
C=CCSc1ncccc1C(=O)O	100µM	n	n	n	n	n
Cc1cccc(OCC(=O)Nc2cc(-c3nc4cc(Cl)ccc4o3)ccc2C)c1	n	n	x	x	n	x
COC(=O)c1ccc(NC(=O)CC2C(=O)N(c3cccc(OC)c3)C(=O)N2Cc2ccco2)cc1 (stereo not drawn)	n	n	n	n	n	x
N[C@@H](Cc1cc(I)c(Oc2ccc(O)c(I)c2)c(I)c1)C(=O)O	50µM!	u	32µM!	20µM!	u	u
CN(C)C(CN=C1NS(=O)(=O)c2ccccc21)c1ccco1 (stereo not drawn)	79µM	n	n	u	n	n
CCc1ccc(CNC(=O)CCCN2C(=O)CCn3nc(-c4cccn4C)cc32)cc1	n	n	n	u	n	x

Screening results: PubChem, National Center for Advancing Translational Sciences (NCATS)
